From PubChem
The list is not random: actives were taken first. Their share in the collection is about 18%.
Six1-Eya2 blk: Six1/Eya2 interaction inhibition; AID 651725; activity change, % (concentration not given with the values); Q15475+O00167; 360,000 tested, 0.56% active; AlphaScreen GST-Six1/His-Eya2 binding, biochemical; active compounds read low; in the data active = activity change below about -65%; inconclusive = mostly about -30% to -63%
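Six1/Eya2 binding was read as AlphaScreen signal after compounds were pinned into GST-Six1 plus His-tagged Eya2 (5X stock 250/500 nM) in pH 8.0 Tris/NaCl/TCEP buffer, beads added, then incubated 1 h, 37 C, dark.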
CtBP-E1A blk: CtBP/E1A binding inhibition; activity change, % (test concentration not listed); AID 651724; 340,000 tested, 0.49% active; AlphaScreen GST-E1A/His-CtBP binding, 1536-well; active compounds read low; in the data active = activity change below about -65%; inconclusive = mostly about -30% to -63%
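Steps: dispense buffer (Tris pH 8.0, NaCl 300 mM, TCEP 1 mM, BSA, Tween 20); add 5X protein mix (GST-E1A, His-CtBP, 125 nM each); pin 23 nL compound; 2 h at 37 °C, dark; add 5X beads (50 ug/mL); 1 h; read.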
TDP1 cell CPT: growth inhibition of DT40 Tdp1-/-;hTDP1 cells with camptothecin (screen for TDP1 inhibitors); chicken DT40 Tdp1-/-;hTDP1 cells + 20 nM CPT, ATP luminescence, 48 h; Potency, µM (titrated, usually from 46.2 µM), hits mostly inhibitors; 420,000 tested, 12% active; also: nearly all actives have a fitted effect of over 55% in size
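Cell growth measured by CellTiter-Glo luminescence after a minimum 48 h, 37 C compound exposure with 20 nM CPT in Tdp1-knockout DT40 cells stably expressing hTDP1, seeded 400/well; qHTS titration format.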
TDP1 inh: TDP1 (human) enzyme inhibition. 350,000 tested, 0.28% active. Potency, µM (highest dose often 130 µM), most hits filed as inhibitors. AID 485290. recombinant TDP1, AlphaScreen DNA substrate cleavage. Q9NUW8; also: nearly all actives have a fitted effect of over 40% in size
Target sequence (Q9NUW8 whole entry, looked up): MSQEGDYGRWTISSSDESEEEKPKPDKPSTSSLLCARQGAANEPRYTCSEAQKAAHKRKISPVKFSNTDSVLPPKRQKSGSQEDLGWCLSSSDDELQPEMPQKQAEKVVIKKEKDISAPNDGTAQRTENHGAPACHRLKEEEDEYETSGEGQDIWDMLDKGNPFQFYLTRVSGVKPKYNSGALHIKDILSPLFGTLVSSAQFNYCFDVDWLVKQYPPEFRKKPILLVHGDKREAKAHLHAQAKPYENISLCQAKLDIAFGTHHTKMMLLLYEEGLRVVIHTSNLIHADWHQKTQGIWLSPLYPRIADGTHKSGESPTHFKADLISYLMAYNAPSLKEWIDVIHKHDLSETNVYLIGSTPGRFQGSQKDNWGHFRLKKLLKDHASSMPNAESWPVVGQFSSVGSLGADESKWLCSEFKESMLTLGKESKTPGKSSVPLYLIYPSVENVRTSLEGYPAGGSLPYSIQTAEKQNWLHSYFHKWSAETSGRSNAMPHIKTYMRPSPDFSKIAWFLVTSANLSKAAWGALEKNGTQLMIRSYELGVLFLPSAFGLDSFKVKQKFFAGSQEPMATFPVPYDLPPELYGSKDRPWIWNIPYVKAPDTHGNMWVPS
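AlphaScreen read-out: signal falls as enzyme removes the 3' tyrosine-FITC from a 5'-biotinylated DNA oligo (15 nM, 5 min, RT). Enzyme was E. coli-made recombinant Tdp1 at 1 nM, exposed to compound for 15 min beforehand; beads 10 ug/ml, 10 min.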
IL-1B inflam inh: inflammasome signaling inhibition, IL-1 beta readout. THP-1 LPS/ATP IL-1B secretion, AlphaLISA, 16 h; active compounds read low. activity change, % at 57.5 µM. 360,000 tested, 4.7% active. AID 743279; in the data active = activity change below about -50%; inconclusive = mostly about -30% to -49%
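THP-1 cells pretreated 1 hr with compounds (up to 57.5 uM final), then stimulated with LPS (250 ng/mL final) plus ATP (1.25 mM final); secreted IL-1B measured by AlphaLISA after 16 hr, decreased signal indicating inhibition.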
DT40 TDP1 no CPT: qHTS for Inhibitors of human tyrosyl-DNA phosphodiesterase 1 (TDP1): qHTS in cells in absence of CPT. Potency, µM (top dose mostly 46.2 µM), most hits filed as inhibitors. 420,000 tested, 15% active. DT40 Tdp1-/- hTDP1 cells, no CPT, ATP luminescence, 48 h. AID 686978, 2013; also: nearly all actives have a fitted effect of over 55% in size
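Chicken DT40 Tdp1-/- cells stably complemented with human TDP1 were seeded at 400 cells/well with DMSO in place of 20 nM camptothecin. After compound pinning, cells grew at least 48 hr at 37 °C; viability read by CellTiter-Glo luminescence.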
Hits are given with their value; – = inactive; ? = inconclusive; · = no result given; [ ] = remark or other dose. Unless noted, calls follow the shape of the dose curve; as a rule, active = well fitted curve in the direction sought with a large enough effect; inconclusive = small, poorly fitted or top-dose-only effect, or another doubt; inactive = no such curve, though single readings can be large; an effect the other way counts as inactive or inconclusive.

SMILES	Six1-Eya2 blk	CtBP-E1A blk	TDP1 cell CPT	TDP1 inh	IL-1B inflam inh	DT40 TDP1 no CPT
CC(C)c1ccccc1OCC(=O)Nc1ccccc1C(=O)N1CCOCC1	–	–	16µM	–	–	16µM
Cc1cccc(CN2C[C@]34C=C[C@@H](C[C@@H]3S2(=O)=O)O4)c1	–	–	–	·	–	–
Cc1nc2c(c(C)nn2C(C)(C)C)c(C)c1CCC(=O)Nc1ccc(F)cc1	·	·	?	–	·	–
CC(=O)N1CCN(S(=O)(=O)c2cccc(C(=O)OCc3cccc(F)c3)c2)CC1	–	–	?	–	–	23µM
CCOCN(C(=O)Cn1c(CC(C)C)nc2ccccc21)c1c(C)cccc1CC	·	·	?	·	·	23µM
CC[C@H](C)N	·	·	·	–	·	·
COc1ccc(Cc2c(-c3ccc(OC)c(OC)c3)nc3c(C)cc(Br)cn23)c(C)c1	–	–	1.16µM	·	–	1.46µM
COc1ccc(OC)c(C2C=C(c3ccc(C)c(C)c3)Nc3nnnn32)c1 (stereo not drawn)	–	–	4.61µM	–	–	2.31µM
Cc1ccc(S(=O)(=O)NNC(=O)c2cnn(-c3ccccc3)c2-n2cccc2)cc1	–	–	1.6µM	–	–	1.5µM
O=C(c1ccc2c(c1)OCCO2)N1CCN(c2ncc(C(F)(F)F)cc2Cl)CC1	–	–	?	–[0.505 µM]	–	16.4µM
N/C(=N\OC(=O)c1cc([N+](=O)[O-])ccc1Cl)c1cccnc1	–	–	?	·	-101	?
CCNc1ncc2nc(C)c(=O)n(-c3ccc(OC)cc3)c2n1	·	·	?	·	·	2.06µM
Cc1ccc(-n2c(-c3ccco3)nc3c(cnn3-c3ccccc3Cl)c2=O)cc1	·	·	–	–	·	–
CCCCOC1(c2ccccc2)NC(=S)NN=C1c1ccccc1 (stereo not drawn)	·	·	·	–	·	·
Cc1ccccc1N(CC(=O)NCc1ccncc1)S(C)(=O)=O	–	–	–	–	–	–
O=C(CSCc1ccc(F)cc1)Nc1ccc(F)cc1	–	–	–	–	–	–
COc1ccc(NC(=O)CO/N=C/C(=O)Nc2ccccc2C)c([N+](=O)[O-])c1	–	–	–	–	–	–
Cc1ncc2c(c1CNC(=O)c1ccc3c(c1)OCO3)CCN(C(=O)c1scc3c1CCCC3)C2	·	·	–[9.04 µM]	·	·	–
O=C(CNc1ccccc1)NN=C1CCCC1	–	–	–	–	–	–
O=C(NC1CCN(C(=O)N2c3ccccc3Sc3ccccc32)CC1)c1ccccc1Cl	–	–	?	–	-59	23µM
COc1cc2c(cc1OC)-c1cc(NC3CCCC3)nc(=O)n1CC2	?	?	–	–	–	?
COc1ccc(-c2nc(-c3ccccc3)c(-c3cc([N+](=O)[O-])ccc3C)[nH]2)cc1OC	–	–	23.1µM	–	–	18.4µM
CCN1CCN(c2ncc(C(=O)Nc3c(F)cc(F)cc3Br)c3ccccc23)CC1	–	–	14µM	–	–	16µM
COc1ccc(Cl)cc1NC(=O)CN1C(=O)CSc2ccc(S(=O)(=O)N3CCCC3)cc21	·	·	16µM	–	·	23µM
NC(=O)CC(NC(=O)Cc1ccc(Br)cc1)c1ccc(NCCN2CCOCC2)c([N+](=O)[O-])c1 (stereo not drawn)	–	–	–	·	–	–
CCOC(=O)N(C)c1c(CC)nc2c(OCc3ccccc3OC)cccn12	–	–	21µM	·	–	16µM
